Data reported in ChEMBL document CHEMBL4513146, “CO-ADD screening of Karazin Kharkiv National University (Ukraine) compounds”.
Entries with a potency or affinity are not part of this list.

Legend:
Staphylococcus aureus = settings: Concentration 32 ug.mL-1;; ASSAY_TEST Inhibition of Bacterial Growth; detection method Absorption (OD600); MEDIA CAMHB; plate type 384well; NBS; CORNING #3640; time 18 hr
Escherichia coli = settings: Concentration 32 ug.mL-1;; ASSAY_TEST Inhibition of Bacterial Growth; detection method Absorption (OD600); MEDIA CAMHB; plate type 384well; NBS; CORNING #3640; time 18 hr

SMILES	Inhibition (Staphylococcus aureus) [%]	Inhibition (Escherichia coli) [%]
COc1ccc(-n2ccn3c(-c4ccc([N+](=O)[O-])cc4)nnc3c2=O)cc1	12.69	-0.05
COC(=O)c1ccc(NC(=O)Cn2nc3c4sc(N5CCCC5)nc4ncn3c2=O)cc1	-12.82	-9.22
Cc1ccc(NC(=O)CSc2nc3ccccc3n3c(C)nnc23)c(Br)c1	15.19	-2.51
CCOc1ccc(N(Cc2ccc(F)cc2)S(=O)(=O)c2ccc3nncn3c2)cc1	-10.69	-16.83
CCc1cccc(NC(=O)Cn2nc3c(SCc4ccc(Cl)cc4)nccn3c2=O)c1	-8.25	-12.19
Cc1ccc(-c2ccc3nn(CC(=O)Nc4ccc(C#N)cc4)c(=O)n3n2)cc1C	8.65	0.46
Cc1cccc(C)c1NC(=O)CSc1nnc2ccc(C(=O)Nc3cccc(F)c3)cn12	12.1	2.91
COc1cccc(Oc2nccn3c(=O)n(CC(=O)Nc4ccc(C(C)C)cc4)nc23)c1	-2.58	-7.16
Cc1cccc(NC(=O)c2ccc3nnc(SCC(=O)Nc4ccc(Br)cc4)n3c2)c1	11.58	0.25
O=C(Cn1nc2c(Oc3ccccc3)nccn2c1=O)Nc1ccc2c(c1)OCCO2	7.17	2.24
Cc1ccc(Sc2ccc3nn(CC(=O)Nc4ccc(Br)c(C)c4)c(=O)n3n2)cc1	8.43	-6
CCc1ccc(Cn2c(=O)c3sccc3n3c(=O)n(Cc4c(F)cccc4Cl)nc23)cc1	3.47	-8.75
Cc1ccc(-c2cc3c4nn(CC(=O)Nc5ccc6c(c5)OCO6)c(=O)n4ccn3n2)cc1	12.49	-1.53
CSc1cccc(NC(=O)Cn2nc3c(N4CCCC(C)C4)nccn3c2=O)c1 (stereo unspecified)	-21.6	-14.98
Cc1cc(Nc2ccc(F)cc2)nc2nn(CCc3ccccc3)c(=O)n12	4.62	-5.44
CC(C)CCNC(=O)CSc1nnc2c3cc(-c4ccccc4)nn3ccn12	4.29	0.66
COc1ccc(NC(=O)Cn2nc3c(N4CCCC4)nccn3c2=O)cc1	5.17	5.65

SMILES	Inhibition (Staphylococcus aureus) [%]	Inhibition (Escherichia coli) [%]
CCOC(=O)c1ccc(NC(=O)Cn2nc3ccc(Sc4ccccc4)nn3c2=O)cc1	9.67	-3.7
CC(C)CCNC(=O)CSc1nnc2c(=O)n(-c3ccc(F)cc3)ccn12	8.18	-2.32
COc1ccc(CN(c2ccc(F)c(F)c2)S(=O)(=O)c2ccc3nncn3c2)cc1	-0.97	-4.01
CCCCOc1ccc(-c2cc3c4nnc(SCC(=O)NCc5ccc(OC)cc5)n4ccn3n2)cc1	-2.43	-7.34
O=C(Cn1nc2ccc(SCc3ccc(Cl)cc3)nn2c1=O)Nc1ccc2c(c1)CCC2	2.54	-5.73
Cc1ccc(NC(=O)Cn2nc3c(Oc4ccccc4)nccn3c2=O)c(Cl)c1	0.38	-2.7
Cc1ccc(-c2ccc3nn(Cc4nc(-c5ccc(Cl)cc5)no4)c(=O)n3n2)cc1	5.13	0.55
Cc1ccc(-c2cc3c4nn(CC(=O)N5CCN(c6ccc(F)cc6)CC5)c(=O)n4ccn3n2)cc1C	6.16	1.43
COc1ccc(-c2cc3c4nn(CC(=O)NCc5ccccc5Cl)c(=O)n4ccn3n2)cc1	8.73	0.93
Cc1ccc(N(CC(=O)OC(C)(C)C)S(=O)(=O)c2cccn3cnnc23)cc1	15.19	-3.99
COc1ccc(NC(=O)Cn2nc3c(Oc4ccccc4)nccn3c2=O)cc1	9.87	-1.88
COc1ccccc1N1CCN(C(=O)Cn2nc3ccc(-c4ccc(Cl)cc4)nn3c2=O)CC1	8.63	0.78
Cc1ccc(NC(=O)Cn2nc3ccc(SCc4ccc(Cl)cc4)nn3c2=O)c(C)c1	-11.8	-8.79
CCc1ccc(N(Cc2cccc(OC)c2)S(=O)(=O)c2cccn3cnnc23)cc1	17.37	2.31
Cc1ccc(NC(=O)Cn2nc3c(SC4CCCCC4)nccn3c2=O)cc1	10.51	-0.3
COc1cccc(-n2ccn3c(SC(C)C(=O)c4ccc(C)c(C)c4)nnc3c2=O)c1 (stereo unspecified)	13.98	1.22
